Assay results from PubChem BioAssay (NCATS).
Records with an inconclusive call do not appear. Active and inactive are the calls of the source. Unless noted, calls follow the shape of the dose curve; as a rule, active = well fitted curve in the direction sought with a large enough effect; inconclusive = small, poorly fitted or top-dose-only effect, or another doubt; inactive = no such curve, though single readings can be large; an effect the other way counts as inactive or inconclusive.

Columns and labels:
[1] = P-glycoprotein substrates identified in KB-8-5-11 adenocarcinoma cell line, qHTS therapeutic library screen (AID 1346987); also: nearly all actives have a fitted effect of over 65% in size; also: potency is read from the fitted curve at half-maximal effect
Outline: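 KB-8-5-11, a colchicine-selected P-gp-overexpressing KB-3-1 subline, was grown without colchicine for the assay. Cells were seeded at 500 cells/well, dosed in concentration-response and incubated 72 h at 37 degree C, 5% CO2. Viability was read by CellTiter-Glo luminescence.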

[2] = NS1 protein of Zika virus - qHTS assay to identify small molecule inhibitors in human HEK 293 cells (AID 1347053); also: nearly all actives have a fitted effect of over 55% in size; also: potency is read from the fitted curve at half-maximal effect
Outline: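 HEK 293 cells pretreated with compound for 1 h, then infected with ZIKV MR766 (MOI 0.5) for 24 h at 37 C. NS1 detected by TR-FRET with two anti-NS1 antibodies; normalized to uninfected (0%) and infected (100%) wells.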

[3] = qHTS of pediatric cancer cell lines to identify multiple opportunities for drug repurposing: Primary screen for TC32 cells (AID 1347089); also: nearly all actives have a fitted effect of over 60% in size; also: potency is read from the fitted curve at half-maximal effect
Outline: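 In the primary qHTS, MIPE compounds were tested at 11 concentrations (0.78 nM to 46 µM) and NPC compounds at 8 (0.59 nM to 46 µM) on TC32 cells for 48 h. CellTiter-Glo luminescence gave viability.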

[4] = qHTS of pediatric cancer cell lines to identify multiple opportunities for drug repurposing: Primary screen for DAOY cells (AID 1347090); also: nearly all actives have a fitted effect of over 55% in size; also: potency is read from the fitted curve at half-maximal effect
Outline: (§1)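 Cell viability, CellTiter-Glo luminescence; 500-1,000 cells/well, 8- or 11-point titration, 48 h compound exposure at 37 degrees C, 5% CO2. Controls: DMSO neutral, bortezomib 2.3 µM final as positive.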

[5] = qHTS of pediatric cancer cell lines to identify multiple opportunities for drug repurposing: Primary screen for SJ-GBM2 cells (AID 1347091); also: potency is read from the fitted curve at half-maximal effect
Outline: as §1

[6] = qHTS of pediatric cancer cell lines to identify multiple opportunities for drug repurposing: Primary screen for A673 cells (AID 1347092); also: nearly all actives have a fitted effect of over 45% in size; also: potency is read from the fitted curve at half-maximal effect
Outline: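 48 h compound exposure, A673, 500-1,000 cells/well, 37 degrees C/5% CO2. MIPE: 11-point, 0.78 nM-46 µM; NPC: 8-point, 0.59 nM-46 µM (final). Readout CellTiter-Glo luminescence after 15 min RT.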

[7] = qHTS of pediatric cancer cell lines to identify multiple opportunities for drug repurposing: Primary screen for SK-N-MC cells (AID 1347093); also: potency is read from the fitted curve at half-maximal effect
Outline: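 Metabolically active cells were quantified by ATP-dependent luminescence (CellTiter-Glo, 15 min at room temperature) following 48 h treatment. Cells had been plated at 500-1,000 per well and settled for 5 h beforehand.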

[8] = qHTS of pediatric cancer cell lines to identify multiple opportunities for drug repurposing: Primary screen for BT-37 cells (AID 1347094); also: potency is read from the fitted curve at half-maximal effect
Outline: (§2)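 Quantitative HTS format: each compound titrated (MIPE 11 points from 0.78 nM, NPC 8 points from 0.59 nM) onto cells plated 5 hours earlier. After 48 h at 37 degrees C, CellTiter-Glo luminescence was recorded.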

[9] = qHTS of pediatric cancer cell lines to identify multiple opportunities for drug repurposing: Primary screen for NB-EBc1 cells (AID 1347095); also: potency is read from the fitted curve at half-maximal effect
Outline: as §2

[10] = qHTS of pediatric cancer cell lines to identify multiple opportunities for drug repurposing: Primary screen for U-2 OS cells (AID 1347096); also: nearly all actives have a fitted effect of over 50% in size; also: potency is read from the fitted curve at half-maximal effect
Outline: (§3)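 Cells (500-1,000/well) rested 5 h, then received compounds for 48 h; metabolically active cells were measured by CellTiter-Glo luminescence. Final concentrations spanned up to 46 µM (MIPE, 11-point) or 0.59 nM-46 µM (NPC, 8-point) in primary screens, 11-point in follow-ups.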

[11] = qHTS of pediatric cancer cell lines to identify multiple opportunities for drug repurposing: Primary screen for Saos-2 cells (AID 1347097); also: nearly all actives have a fitted effect of over 40% in size; also: potency is read from the fitted curve at half-maximal effect
Outline: as §2

[12] = qHTS of pediatric cancer cell lines to identify multiple opportunities for drug repurposing: Primary screen for SK-N-SH cells (AID 1347098); also: nearly all actives have a fitted effect of over 65% in size; also: potency is read from the fitted curve at half-maximal effect
Outline: as §3

[13] = Natriuretic polypeptide receptor (hNpr1) antagonism - Pilot counterscreen GloSensor control cell line (AID 1347045; calls by dose curve; also: series mostly up to about 38 µM)
Outline: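 HEK293 cGMP GloSensor cells preloaded 2 h with 2% GloSensor reagent, then compound 30 min before baseline luminescence read. Stimulated with 50 uM sodium nitroprusside, 20 min at room temperature, then read again; counterscreen for Npr1 antagonism.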

[14] = target: Atrial natriuretic peptide receptor 1 (Homo sapiens) (UniProt P16066); test: Natriuretic polypeptide receptor (hNpr1) antagonism - Pilot screen (AID 1347049; calls by dose curve;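 also: agonist-evoked cGMP luminescence read 20 min after hNppA addition; series mostly up to about 58 µM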)
Atrial natriuretic peptide receptor 1 (Homo sapiens), sequence (P16066 whole entry, looked up): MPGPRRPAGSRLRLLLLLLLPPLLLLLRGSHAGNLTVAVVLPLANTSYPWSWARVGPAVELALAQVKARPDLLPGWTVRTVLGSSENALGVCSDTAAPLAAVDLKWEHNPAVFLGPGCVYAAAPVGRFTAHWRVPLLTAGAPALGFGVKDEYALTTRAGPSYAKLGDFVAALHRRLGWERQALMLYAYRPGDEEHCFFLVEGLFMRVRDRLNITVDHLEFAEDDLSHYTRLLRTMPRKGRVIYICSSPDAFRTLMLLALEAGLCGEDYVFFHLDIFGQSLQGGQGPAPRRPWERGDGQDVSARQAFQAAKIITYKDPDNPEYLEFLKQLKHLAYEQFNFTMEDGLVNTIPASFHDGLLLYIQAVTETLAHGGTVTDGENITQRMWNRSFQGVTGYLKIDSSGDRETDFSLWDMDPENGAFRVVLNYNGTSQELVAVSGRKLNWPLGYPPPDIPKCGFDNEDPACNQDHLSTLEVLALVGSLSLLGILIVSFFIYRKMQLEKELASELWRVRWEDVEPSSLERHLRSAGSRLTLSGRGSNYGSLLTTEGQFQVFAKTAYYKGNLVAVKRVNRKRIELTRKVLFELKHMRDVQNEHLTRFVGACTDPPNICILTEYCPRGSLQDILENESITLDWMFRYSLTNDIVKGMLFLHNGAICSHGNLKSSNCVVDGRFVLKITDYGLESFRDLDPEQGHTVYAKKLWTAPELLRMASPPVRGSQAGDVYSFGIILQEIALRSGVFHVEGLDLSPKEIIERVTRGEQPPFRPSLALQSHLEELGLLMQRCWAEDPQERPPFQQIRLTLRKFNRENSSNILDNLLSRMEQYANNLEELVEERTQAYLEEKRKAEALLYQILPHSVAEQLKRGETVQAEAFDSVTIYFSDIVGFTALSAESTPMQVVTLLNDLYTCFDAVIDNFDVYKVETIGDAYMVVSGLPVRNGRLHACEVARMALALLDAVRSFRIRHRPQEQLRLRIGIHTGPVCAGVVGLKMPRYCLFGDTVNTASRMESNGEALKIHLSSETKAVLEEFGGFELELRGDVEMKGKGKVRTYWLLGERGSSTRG
Outline: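 Readout is cGMP-driven firefly luciferase luminescence in HEK293 cells carrying hNpr1 and a PDE5-domain GloSensor, read before and 20 min after 0.1 nM hNppA stimulation. Cells had 2% substrate reagent for 2 h and test compound for 30 min.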

[15] = target: Atrial natriuretic peptide receptor 2 (Homo sapiens) (UniProt P20594); test: Natriuretic polypeptide receptor (hNpr2) antagonism - Pilot subtype selectivity assay (AID 1347050; calls by dose curve)
Atrial natriuretic peptide receptor 2 (Homo sapiens), sequence (P20594 whole entry, looked up): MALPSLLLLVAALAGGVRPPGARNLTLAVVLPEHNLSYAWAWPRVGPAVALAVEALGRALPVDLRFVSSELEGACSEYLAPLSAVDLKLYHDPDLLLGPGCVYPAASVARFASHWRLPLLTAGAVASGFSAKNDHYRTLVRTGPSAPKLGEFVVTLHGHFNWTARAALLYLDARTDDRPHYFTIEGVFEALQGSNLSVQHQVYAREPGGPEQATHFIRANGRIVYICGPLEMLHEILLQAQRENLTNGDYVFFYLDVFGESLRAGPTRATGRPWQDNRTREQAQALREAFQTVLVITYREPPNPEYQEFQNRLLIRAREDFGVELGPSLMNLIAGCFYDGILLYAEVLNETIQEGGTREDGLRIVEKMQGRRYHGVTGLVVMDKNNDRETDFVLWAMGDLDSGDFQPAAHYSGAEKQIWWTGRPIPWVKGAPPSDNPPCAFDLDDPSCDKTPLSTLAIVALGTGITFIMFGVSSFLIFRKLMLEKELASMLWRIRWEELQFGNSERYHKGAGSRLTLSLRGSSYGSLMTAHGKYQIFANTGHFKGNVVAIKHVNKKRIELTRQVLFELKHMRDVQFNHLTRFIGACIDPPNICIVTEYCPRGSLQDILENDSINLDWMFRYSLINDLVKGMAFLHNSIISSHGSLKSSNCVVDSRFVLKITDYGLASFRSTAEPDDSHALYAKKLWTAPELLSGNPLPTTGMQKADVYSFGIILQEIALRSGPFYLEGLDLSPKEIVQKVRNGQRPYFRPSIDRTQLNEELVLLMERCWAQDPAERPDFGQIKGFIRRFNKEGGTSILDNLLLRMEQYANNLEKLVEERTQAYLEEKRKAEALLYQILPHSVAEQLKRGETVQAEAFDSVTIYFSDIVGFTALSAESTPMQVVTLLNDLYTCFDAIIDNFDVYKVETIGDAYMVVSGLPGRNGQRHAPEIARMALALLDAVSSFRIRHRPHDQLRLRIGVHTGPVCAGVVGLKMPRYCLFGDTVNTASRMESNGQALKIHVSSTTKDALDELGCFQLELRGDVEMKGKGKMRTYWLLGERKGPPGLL
Outline: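 Pilot selectivity screen against hNpr2: HEK293 cGMP-sensor cells are treated with LOPAC1280 compounds, then with hNppC peptide at 1 nM final. The cGMP-driven luminescence change over 20 min at room temperature is the read-out.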

[16] = target: T1, Tyrosine-protein phosphatase non-receptor type substrate 1 (Homo sapiens) + Leukocyte surface antigen CD47 (Homo sapiens) (UniProt P78324+Q08722); test: CD47-SIRPalpha protein protein interaction - LANCE assay qHTS validation (AID 1347057; active = well fitted curve in the direction sought with a large enough effect in the signal ratio, with a control signal flat, not every such curve was filed as active; the % refers to the signal ratio; also: series mostly up to about 38 µM)
T1 sequence (P78324 whole entry, looked up): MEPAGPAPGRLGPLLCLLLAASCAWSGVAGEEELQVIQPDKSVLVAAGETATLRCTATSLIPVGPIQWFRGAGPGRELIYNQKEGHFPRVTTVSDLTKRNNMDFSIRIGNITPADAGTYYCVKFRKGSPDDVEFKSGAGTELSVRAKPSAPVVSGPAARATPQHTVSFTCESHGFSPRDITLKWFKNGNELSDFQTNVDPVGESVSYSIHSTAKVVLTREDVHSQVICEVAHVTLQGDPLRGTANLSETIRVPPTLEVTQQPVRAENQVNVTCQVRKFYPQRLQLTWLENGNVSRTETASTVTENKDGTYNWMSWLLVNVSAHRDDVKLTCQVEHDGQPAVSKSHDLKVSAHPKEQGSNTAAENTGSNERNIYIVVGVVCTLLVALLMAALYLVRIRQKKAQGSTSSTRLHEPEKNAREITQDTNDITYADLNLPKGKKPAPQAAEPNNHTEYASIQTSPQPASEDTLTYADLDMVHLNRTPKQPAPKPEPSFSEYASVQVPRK
T1 sequence (Q08722 whole entry, looked up): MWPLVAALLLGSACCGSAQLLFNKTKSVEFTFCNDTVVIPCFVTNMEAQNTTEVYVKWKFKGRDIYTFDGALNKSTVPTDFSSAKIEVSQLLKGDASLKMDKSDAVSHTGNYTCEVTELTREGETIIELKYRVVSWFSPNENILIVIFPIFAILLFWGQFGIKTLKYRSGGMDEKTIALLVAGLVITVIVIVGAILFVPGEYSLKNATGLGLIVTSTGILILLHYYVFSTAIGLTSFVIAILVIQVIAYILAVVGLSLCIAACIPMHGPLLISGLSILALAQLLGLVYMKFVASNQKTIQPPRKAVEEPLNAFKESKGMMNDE
Outline: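 First, His-tagged CD47 and Eu-labelled anti-His antibody met the compound for 30 min; next, site-specifically biotinylated SIRPalpha was added for 30 min; finally streptavidin-APC was added before reading the TR-FRET ratio.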

[17] = target: T1, Tyrosine-protein phosphatase non-receptor type substrate 1 (Homo sapiens) + Leukocyte surface antigen CD47 (Homo sapiens); test: CD47-SIRPalpha protein protein interaction - HTRF assay qHTS validation (AID 1347058; active = well fitted curve in the direction sought with a large enough effect in the signal ratio, not every such curve was filed as active; the % refers to the signal ratio;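 also: recombinant soluble extracellular CD47 with His tag and biotinylated SIRPalpha domains; series mostly up to about 38 µM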)
Outline: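 TR-FRET read (Ch1/Ch2 ratio) of soluble extracellular CD47 and Avi-biotinylated SIRPalpha domains in PBS pH 7.4 with 0.05% IGEPAL; 7-point compound titration. Sequential 30 min room-temperature steps; non-biotinylated SIRPalpha as control inhibitor.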

[18] = target: T1, Tyrosine-protein phosphatase non-receptor type substrate 1 (Homo sapiens) + Leukocyte surface antigen CD47 (Homo sapiens); test: CD47-SIRPalpha protein protein interaction - Alpha assay qHTS validation (AID 1347059);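 also: bead proximity luminescence from CD47 binding SIRPalpha after compound preincubation with SIRPalpha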
Outline: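 Binding is measured by AlphaScreen proximity: Ni-NTA acceptor beads capture His-CD47, streptavidin donor beads capture biotin-SIRPalpha. Each of three additions (SIRPalpha with compound, CD47, beads) incubates 30 min at room temperature protected from light.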

[19] = target: Parathyroid hormone/parathyroid hormone-related peptide receptor (Homo sapiens) (UniProt Q03431); test: qHTS for PTHR1 Agonists: Optimization Screen against the NCGC LOPAC library (AID 1347079);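 also: GloSensor cAMP luminescence in HEK-293 GP2 cells expressing human PTHR1 with IBMX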
Parathyroid hormone/parathyroid hormone-related peptide receptor (Homo sapiens), sequence (Q03431 whole entry, looked up): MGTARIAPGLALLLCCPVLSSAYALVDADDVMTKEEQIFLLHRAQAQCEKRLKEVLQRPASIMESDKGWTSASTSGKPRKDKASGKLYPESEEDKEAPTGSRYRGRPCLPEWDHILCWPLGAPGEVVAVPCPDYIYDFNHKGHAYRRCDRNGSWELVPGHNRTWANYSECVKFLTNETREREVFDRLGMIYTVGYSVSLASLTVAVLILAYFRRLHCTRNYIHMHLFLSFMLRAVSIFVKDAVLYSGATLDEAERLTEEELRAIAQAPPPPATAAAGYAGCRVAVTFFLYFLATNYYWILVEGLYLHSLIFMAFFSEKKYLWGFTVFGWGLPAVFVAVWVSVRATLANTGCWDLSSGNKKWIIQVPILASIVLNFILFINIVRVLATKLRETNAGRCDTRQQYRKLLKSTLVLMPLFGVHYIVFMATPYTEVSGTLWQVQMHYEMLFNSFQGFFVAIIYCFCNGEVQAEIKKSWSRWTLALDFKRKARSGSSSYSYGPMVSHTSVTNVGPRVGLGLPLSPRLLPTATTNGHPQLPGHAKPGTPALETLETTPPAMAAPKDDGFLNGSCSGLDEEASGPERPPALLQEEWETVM
Outline: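 Agonist readout: GloSensor cAMP luminescence, read after 15 min at room temperature. HEK-293-derived GP2 line carries PTHR1; compounds tested as a titration for 1 hr at 37C in presence of IBMX. M-PTH (1-15) served as control.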

Measured: Potency

CON(C)C(=O)N1N=C(c2cc(F)ccc2F)S[C@]1(CCCN)c1ccccc1
inactive: [8] | [10]
active: [1] 0.0148 µM | [2] 14.8 µM | [3] 4.7 nM | [4] 0.0015 µM | [5] 1 nM | [6] 0.001 µM | [7] 1 nM | [9] 0.001 µM | [11] 0.001 µM

CN(C)CCN(C)C(=O)c1ccc(NC(=O)Nc2ccc(-c3nc(N4CCOCC4)c4ccn(CC(F)(F)F)c4n3)cc2)cc1
active: [2] 3.32 µM | [3] 147 nM | [4] 1.48 µM | [5] 105 nM | [7] 26.4 nM | [8] 0.0485 µM | [9] 0.935 µM | [10] 4.69 µM | [11] 0.418 µM | [12] 7.64 µM
inactive: [1]

O=C1CCCC(=O)C1C(=O)c1ccc(C(F)(F)F)cc1[N+](=O)[O-]
inactive: [1] | [2] | [3] | [4] | [5] | [6] | [9] | [10] | [11]

NCC1CCC(C(=O)O)CC1 (stereo not drawn)
inactive: [1] | [2] | [3] | [4] | [5] | [6] | [7] | [8] | [9] | [10]

COc1ccnc(CS(=O)c2nc3ccc(OC(F)F)cc3[nH]2)c1OC (stereo not drawn)
not listed: [7] | [13] | [14] | [15] | [16] | [17] | [18] | [19]
inactive: all other assays above

CC(=O)N1CCN(c2ccc(OCc3nn(C)c(C)c3-c3cccc4c(CCCOc5cc(C)c(Cl)c(C)c5)c(C(=O)O)n(Cc5cccnc5)c34)cc2)CC1
inactive: [1] | [2] | [3] | [10]
active: [4] 18.7 µM | [5] 23500 nM | [6] 14.8 µM | [7] 4180 nM | [8] 24.3 µM | [9] 14.8 µM | [11] 18.7 µM

CC[C@H](C=C[C@@H](C)[C@H]1CC[C@H]2[C@@H]3CC=C4C[C@@H](O)CC[C@]4(C)[C@@H]3CC[C@]12C)C(C)C
not listed: [7] | [13] | [14] | [15] | [16] | [17] | [18] | [19]
inactive: all other assays above

CC1(C)[C@H]2CC[C@]3(C)[C@@H](C(=O)C=C4[C@@H]5C[C@@](C)(C(=O)O)CC[C@]5(C)CC[C@]43C)[C@@]2(C)CC[C@@H]1O
not listed: [9] | [13] | [14] | [15] | [16] | [17] | [18] | [19]
inactive: all other assays above

C=CCc1cccc(C=NNC(=O)CN2CCN(Cc3ccccc3)CC2)c1O
active: [1] 10.5 µM | [2] 13.2 µM | [4] 18.7 µM | [5] 6620 nM | [7] 11800 nM | [8] 9.68 µM | [9] 5.9 µM | [11] 5.9 µM | [12] 9.61 µM
inactive: [13] | [14] | [15] | [16] | [17] | [18] | [19] | [10]

O=C(O)C1=CO[C@@H](O[C@@H]2O[C@H](CO)[C@H](O)[C@H](O)[C@H]2O)[C@@H]2C(CO)=CC[C@H]12
inactive: [1] | [2] | [3] | [4] | [5] | [6] | [7] | [8] | [9] | [10]

O=C(O)C1=NC(C(=O)O)CC(C=CN2c3cc(O)c(OC4OC(CO)C(O)C(O)C4O)cc3CC2C(=O)O)=C1 (stereo not drawn)
inactive: [1] | [2] | [3] | [4] | [5] | [8] | [9] | [10] | [11]

CCN(CCO)CCCOc1ccc2c(Nc3cc(CC(=O)Nc4cccc(F)c4)[nH]n3)ncnc2c1
inactive: [1] | [2] | [4] | [11]
active: [3] 330 nM | [5] 166 nM | [7] 209 nM
